From PubChem BioAssay
FBPA Giardia inh – inhibitors of Giardia lamblia fructose-1,6-bisphosphate aldolase. purified Giardia FBPA. Potency, µM (highest dose often 59.6 µM), for inactives: at the top dose activity, negative = inhibition, usual class: inhibitors. actives 0.71% (n = 290,000); further: potency means the concentration at half of the fitted maximal effect; nearly all actives have a fitted effect of over 55% in size
Target sequence (A8B2U2 whole entry, looked up): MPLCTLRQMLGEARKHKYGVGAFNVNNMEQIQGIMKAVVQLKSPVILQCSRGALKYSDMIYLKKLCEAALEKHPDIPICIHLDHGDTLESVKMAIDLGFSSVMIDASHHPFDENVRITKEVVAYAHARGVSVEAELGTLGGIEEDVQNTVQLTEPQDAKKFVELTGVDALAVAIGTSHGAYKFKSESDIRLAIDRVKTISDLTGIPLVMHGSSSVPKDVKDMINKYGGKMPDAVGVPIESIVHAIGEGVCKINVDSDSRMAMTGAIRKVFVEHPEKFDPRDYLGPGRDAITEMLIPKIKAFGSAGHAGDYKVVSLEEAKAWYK
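40 nM FBPA preincubated 10 min at RT with compound (up to 57.5 uM final), then substrate plus GAPDH/TPI/NAD/arsenate coupling and diaphorase/resazurin added. Fluorescence read after 20 min at RT, 525/598 nm.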
Pf growth 48h – P. falciparum growth inhibition at 48 hours (one generation); P. falciparum luciferase growth in erythrocytes, 48 h; Potency, µM (series often up to 28.7 µM), without a hit: at the top dose activity change, negative = inhibition, usual class: inhibitors; actives 5.9% (n = 310,000); AID 504832; further: potency means the concentration at half of the fitted maximal effect
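Here the parasites carry a stable luciferase gene and grow inside erythrocytes in Albumax-based RPMI medium with compound for one erythrocytic cycle. Activity is scored as loss of luminescent signal.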
HCMV inh – blocks human cytomegalovirus replication; activity change, negative = inhibition, % at 57.5 µM; actives 4.5% (n = 410,000); HFF cells, HCMV-luciferase reporter, 72 h; hits give low values; in the data active means activity change below about -60%; inconclusive means no clear call, values can overlap the other calls; inactive means above about -39%
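After 16 h attachment at 37C, HFF cells received test compound and HCMV-luciferase (1 PFU/cell); reporter luminescence read 72 h later, data normalized against buffer-only and known inhibitor Salinomycin.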
Sm TGR block – inhibitors of Schistosoma mansoni thioredoxin glutathione reductase; Potency, µM (titrated, usually from 114 µM), inactives show top-dose activity change, negative = inhibition, most hits filed as inhibitors; actives 3% (n = 360,000); purified TGR, DTNB reduction, TNB absorbance 405 nm; AID 485364; further: potency means the concentration at half of the fitted maximal effect; nearly all actives have a fitted effect of over 60% in size
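Kinetic colorimetric format: TGR-catalysed, NADPH-driven DTNB reduction monitored via TNB absorbance. Enzyme dispensed at 20 nM; compound exposure 15 min at room temperature before reaction start.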
Pf growth 96h – P. falciparum growth inhibition at 96 hours; P. falciparum luciferase reporter growth, 96 h; Potency, µM (top dose mostly 28.7 µM), for inactives: at the highest dose activity change, negative = inhibition, actives largely listed as inhibitors; actives 6.9% (n = 320,000); further: potency means the concentration at half of the fitted maximal effect
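Infected RBCs, 2% Hct / 0.05% parasitemia final; luciferase-reporter P. falciparum; cpd 96 h, 37 C, 5% CO2; luciferase detection reagent; luminescence.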
* hit, by the source's call; ? = inconclusive; . = no result shown; [ ] = dose if it differs, or a comment. Sampled rows, rich in hits. Any-hit rate of the full collection: about 14%. Unless noted, the call rests on the fitted dose curve; in most records, active means well fitted curve in the direction sought with a large enough effect; inconclusive means small, poorly fitted or top-dose-only effect, or another doubt; inactive means no such curve, though single readings can be large; an effect the other way counts as inactive or inconclusive. On the % scale 0 is the no-effect control and ±100 the full control effect.

SMILES	FBPA Giardia inh	Pf growth 48h	HCMV inh	Sm TGR block	Pf growth 96h
COc1ccc(NC(=O)c2cn(-c3ccccc3)nc2-c2ccc(C)cc2)cc1	.	.	27	16%	.
CC1(C)CC(=O)C2=C(C1)N(Cc1cccnc1)C(=O)C2(NC(=O)c1cccnc1)C(F)(F)F (centres undefined)	5%	29%	53	26%	-28%
COc1cc(OC)c(NC(=O)/C=C/C(=O)O)cc1Cl	-28%	?	18	50µM*	?
O=C(COc1ccc(Br)cc1CO)Nc1ccc(S(=O)(=O)N2CCCCC2)cc1	.	9.3µM*	-37	-4%	6.6µM*
Cn1c2nc3ccccc3c-2nc2ccccc21	.	.	72	.	.
CC(C)(C)C(=O)NC(=S)NCc1ccccc1	0%	-31%	?	40µM*	9.3µM*
COc1ccc(CNC(=O)C(=O)NCCC2CCCCN2S(=O)(=O)c2ccc(C)cc2)cc1 (centres undefined)	.	?	-24	1%	?
O=C(COc1cccc(NC(=O)c2ccccc2)c1)c1ccc(F)cc1	-2%	9%	?	4%	-10%
CN(Cc1ccon1)Cc1cn(C)nc1-c1ccc2c(c1)OCCO2	-1%	20%	-3	-20%	1%
O=C(NCc1ccccc1)c1ccc(CN2CCC(Cc3ccccc3)CC2)cc1	0%	13µM*	-24	36%	-4%
CC(C)CCOC(=O)C[N+](C)(C)CCOC1CC2CCC1(C)C2(C)C (centres undefined)	3%	?	?	1%	246%
COCCNC(=O)C(c1ccc(F)cc1)N(C(=O)CCC(=O)Nc1nccs1)c1ccc(C)cc1 (centres undefined)	5%	?	-32	1%	32%
CC(=O)C1=CCC(c2ccc(Cl)cc2)N(S(=O)(=O)c2ccccc2C)C1 (centres undefined)	.	.	-14	.	.
COc1ccc(S(=O)(=O)N2CN(Cc3ccco3)c3nc4ccccc4nc32)cc1	-17%	12µM*	.	11µM*	43%
Fc1ccc(Br)cc1C1C=C(c2ccc(Br)cc2)Nc2nnnn21 (centres undefined)	.	.	-10	-24%	.
CCOC(=O)C1=C(C)NC(C)=C(C(=O)OCC)C1C(=O)OCC(=O)NCc1ccccc1	.	.	-6	.	.
O=C(Nc1ccc(N2CCN(C(=O)c3ccco3)CC2)c(Cl)c1)c1cccs1	-11%	5.2µM*	-19	0%	.
C=C1C(=O)[C@]23C[C@H]1CCC2[C@@]1(C)C(C[C@@H]3O)[C@](C)(C(=O)O)C[C@H](O)[C@@H]1O (some centres undefined)	.	.	-14	.	.
O=[N+]([O-])c1ccc(N2CCN(Cc3ccncc3)CC2)cc1	?	24%	-90*	-2%	19%
COc1ccc(NC(=S)N2CCN(C(c3ccccc3)c3ccccc3)CC2)c(OC)c1	0%	5.2µM*	11	7%	72%
CCOC(=O)C(C)Sc1cc(CS(=O)(=O)c2ccccc2)nc(-c2ccccc2)n1 (centres undefined)	-10%	23%	29	-13%	10µM*
O=C(NCCc1c[nH]c2ccccc12)O[C@H]1CC[C@@]23CCCN2C(=O)CCC[C@H]3[C@H]1Cc1ccccc1	.	.	16	.	.
CCCN(CCC)S(=O)(=O)c1ccc(C(=O)Nc2ccc(S(=O)(=O)Nc3nnc(CC)s3)cc2)cc1	-17%	12µM*	9	7%	?
COc1cccc(CC(NC(C)=O)C(=O)NC2CCN(S(=O)(=O)c3ccc(NC(C)=O)cc3)CC2)c1 (centres undefined)	1%	-23%	0	-4%	-2%
COc1cc2c(cc1OC)-c1cc(NC3CCCCCCC3)nc(=O)n1CC2	-14%	?	-17	6%	7.4µM*
SMILES	FBPA Giardia inh	Pf growth 48h	HCMV inh	Sm TGR block	Pf growth 96h
COc1ccccc1Nc1c2ccccc2nc2ccccc12	4%	7.4µM*	-99*	-14%	2.3µM*
O=C(NCc1ccco1)c1cnc2sccn2c1=O	3%	25%	25	?	17%
O=C1NC(=O)N(Cc2ccccc2)C(=O)/C1=C/c1cnc(-c2ccccc2)nc1	0%	22%	47	10µM*	15%
Cc1ccc(CN2CCC(C(=O)Nc3ccc(Oc4cccnc4)cc3)CC2)cc1	8%	10µM*	?	5%	-21%
COc1ccc(-n2nc(C(=O)c3cccs3)cc(-c3nc4ccccc4[nH]3)c2=N)cc1	2%	3.3µM*	160	-21%	?
Cn1c2ccccc2c2cnn(CC(=O)Nc3ccccc3F)c(=O)c21	.	.	-8	0%	.
Cc1ccccc1-n1nnnc1SCC(=O)Nc1ccc(N2CCN(C)CC2)cc1	5%	-20%	-21	5%	-2%
CCC(=O)OCC(=O)[C@@]1(OC(=O)CC)[C@H](C)C[C@@H]2[C@H]3CCC4=CC(=O)C=C[C@]4(C)[C@]3(Cl)[C@@H](O)C[C@@]21C	-4%[21.7 µM]	.	.	.	.
CCOc1cc(NC(=O)c2ccccn2)c(OCC)cc1NC(=O)c1ccccc1	3%	-14%	-64*	1%[57.1 µM]	43%
O=C(O)c1cccc(N2C(=O)CSC2=S)c1	-13%	.	14	0%	5.9µM*
O=[n+]1ccn([O-])c2ccccc21	.	9%	.	.	22%
CCOC(=O)C1=C(N)Oc2cc(C)n(CCc3ccc(OC)c(OC)c3)c(=O)c2C1c1cccnc1 (centres undefined)	0%	2.3µM*	1	-9%	10µM*
O=c1cc(C(F)(F)F)[nH]c2ccc(OC(F)(F)F)cc12	?	?	-95*	6%	?
O=c1c2ccccc2nnn1-c1ccccc1[N+](=O)[O-]	.	.	16	.	.
CS(=O)(=O)n1nc(OC(=O)c2cccs2)cc1N	6%	?	7	40µM*	-6%
COc1ccc(-c2cn3c(C)c(C(=O)N4CCN(c5ccccc5F)CC4)sc3n2)cc1	10%	?	-60*	0%	?
Cc1c2cnn(CC(=O)NCCCN3CC(C)CC(C)C3)c(=O)c2c(C)n1Cc1ccccc1Cl (centres undefined)	6%	6.6µM*	-69*	-9%	6%
COc1ccc(CNCc2c(C(=O)O)c(C)n(Cc3ccc(Cl)cc3)c2C)c(OC)c1	.	.	16	-6%	.
COc1ccc(-c2oc(NC(=O)CCl)c(C#N)c2-c2ccc(OC)cc2)cc1	-23%	.	-28	?	9.3µM*
COCCNC(=S)N1CCN(c2nc(-c3cccc(OC)c3)cs2)CC1	11%	-13%	-1	-9%	?
Cc1ccc2cc(/C=N/NC(=O)c3ccccc3O)c(Cl)nc2c1	-14%	-9%	5	1%	?
CCN(Cc1ccncc1)C(=O)c1ccc(Br)o1	.	9%	-28	?	3%
